AMA1 RON2 block – AMA1-RON2 (P. falciparum) interaction inhibition | AlphaScreen AMA1-biotinylated RON2 peptide binding | Potency, µM (titrated, usually from 58.2 µM), usual class: inhibitors | 360,000 compounds, 0.2% hits; note: nearly all actives have a fitted effect of over 45% in size
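AMA1 (3D7) with his tag at 25 nM final met compounds first, then biotinylated RON2 peptide at 25 nM; detection used donor plus acceptor beads, 10 µg/mL apiece, read by AlphaScreen after 30 min at room temperature.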
TbPYK inhibitor – T. brucei pyruvate kinase inhibition. Q57TT1. TbPYK enzyme, Kinase-Glo Plus ATP luminescence, 45 min. Potency, µM (top dose mostly 76.8 µM), usual class: inhibitors. 410,000 compounds, 0.12% hits; note: nearly all actives have a fitted effect of over 50% in size
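Readout: single end-point luminescence (Kinase-Glo Plus, 10 min). Reaction conditions were TbPYK/substrate plus 130 uM ADP, 45 min at RT, pH 7.2 TEA buffer. No-enzyme wells served as controls, and data were normalized before concentration-response fitting.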
Giardia FBPA inh – blocks Giardia fructose-bisphosphate aldolase activity; Potency, µM (titrated, usually from 59.6 µM), most hits filed as inhibitors; 290,000 compounds, 0.71% hits; purified Giardia FBPA; A8B2U2; note: nearly all actives have a fitted effect of over 55% in size
Target sequence (A8B2U2 whole entry, looked up): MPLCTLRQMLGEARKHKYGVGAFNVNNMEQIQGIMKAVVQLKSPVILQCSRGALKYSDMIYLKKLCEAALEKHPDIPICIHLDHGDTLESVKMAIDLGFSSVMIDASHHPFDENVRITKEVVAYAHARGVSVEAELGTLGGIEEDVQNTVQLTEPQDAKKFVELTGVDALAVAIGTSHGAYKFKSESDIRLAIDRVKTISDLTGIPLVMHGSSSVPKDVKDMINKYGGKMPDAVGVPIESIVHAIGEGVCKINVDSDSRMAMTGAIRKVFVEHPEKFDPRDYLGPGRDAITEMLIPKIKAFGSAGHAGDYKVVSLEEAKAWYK
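Giardia FBPA (40 nM reagent) was preincubated 10 min at RT with compound (up to 57.5 uM final), then substrate plus GAPDH/TPI/NAD/arsenate coupling system with diaphorase/resazurin was added; resorufin fluorescence (525/598 nm) was read after 20 min.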
LmPK inh – blocks Leishmania mexicana pyruvate kinase activity | Q27686 | purified LmPK, Kinase-Glo ATP luminescence, 1 h | Potency, µM (top dose mostly 57.5 µM), usual class: inhibitors | 290,000 compounds, 0.37% hits | AID 1721
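ATP generated from ADP (0.1 mM) and PEP (0.5 mM) by 0.1 nM LmPK over 1 h at room temperature (pH 7.2 imidazole buffer) was detected by coupled luciferase luminescence. Values were normalized to uninhibited and no-enzyme wells.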
NS1 inh – inhibitors of influenza NS1 protein function. Potency, µM (doses to about 46.1 µM). 270,000 compounds, 0.4% hits. AID 2326; calls by dose curve; note: actives are rising curves; nearly all actives have a fitted effect of over 50% in size
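S. cerevisiae expressing influenza A NS1, grown in glucose, washed, then diluted 1:100 into pH 6.0 -URA galactose medium with 23 nl compound. Growth recovery read as OD600; NS1-free strain serves as control.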
NS1 inh valid – influenza NS1 function inhibition validation. shares compounds with NS1 inh. influenza NS1 function cell assay, 15-point titration. activity change, negative = inhibition, % at 32.9 µM. 1,400 tested, under 10 active; calls by dose curve
Of the large screens only hits and unclear results are named; the others gave an inactive call (follow-up assays come after a bar, where shown). Only some compounds are listed: those with a hit (about 1.2% of all), similar ones and a draw of the others. Unless noted, calls come from the whole dose curve; as a rule, active = well fitted curve in the direction sought with a large enough effect; inconclusive = small, poorly fitted or top-dose-only effect, or another doubt; inactive = no such curve, though single readings can be large; an effect the other way counts as inactive or inconclusive.

COc1cccc(-c2cc(=O)c3cc(NC(=O)c4cccnc4)ccc3[nH]2)c1	none (no result: AMA1 RON2 block, TbPYK inhibitor, LmPK inh, NS1 inh)
NCCCC[C@H](NC(=O)[C@@H]1CCCN1C(=O)[C@@H]1CSSC[C@H](NC(=O)CNC(=O)CNC(=O)CN)C(=O)N[C@@H](Cc2ccc(O)cc2)C(=O)N[C@@H](Cc2ccccc2)C(=O)N[C@@H](CCC(N)=O)C(=O)N[C@@H](CC(N)=O)C(=O)N1)C(=O)NCC(N)=O	none (no result: AMA1 RON2 block, Giardia FBPA inh, LmPK inh, NS1 inh)
CCCCCCCN1C/C=C\C(c2ccc(OC)cc2)N(Cc2ccc(F)cc2)C(=O)[C@H]1Cc1ccccc1 (stereo partly specified)	NS1 inh inconclusive | NS1 inh valid inactive
CCOC(=O)C1=C(C)N=C2SC(C(=O)OC)=CC(=O)N2C1c1cccc(OC)c1 (stereo unspecified)	NS1 inh 14µM | NS1 inh valid inactive
COc1cc(OC)c2c(=O)c(-c3ccccc3)coc2c1	none (no result: AMA1 RON2 block, TbPYK inhibitor, LmPK inh, NS1 inh)
CCOc1ccc(NC(=S)N2CCc3cc(OC)c(OC)cc3C2COc2ccc3c(C)cc(=O)oc3c2)cc1 (stereo unspecified)	NS1 inh 11µM | NS1 inh valid inactive
O=C(CSc1nnc(-c2cc3ccccc3cc2O)n1Cc1ccco1)c1ccc(F)cc1	NS1 inh 8.9µM | NS1 inh valid inactive
Cc1ccc(S(=O)(=O)c2cc3c(=O)n4ccccc4nc3n(CC3CCCO3)c2=N)cc1C (stereo unspecified)	NS1 inh 8.9µM | NS1 inh valid inconclusive
O=C(Cn1c(=O)oc2ccccc21)N1CCCCC1	none
CCOc1ccc(NC(=O)c2c(NC(=O)c3ccccc3F)sc3c2CCC3)cc1	none (no result: AMA1 RON2 block, Giardia FBPA inh, LmPK inh, NS1 inh)
O=S(=O)(Nc1ccc(N2CCOCC2)cc1)c1ccccc1	none
O=C(NCc1ccco1)C1CCCN(S(=O)(=O)c2ccc(-n3cnnn3)cc2)C1 (stereo unspecified)	NS1 inh 4µM | NS1 inh valid inactive
O=C(Nc1ccc(S(=O)(=O)Nc2nccs2)cc1)c1cc(-c2ccccc2)nc2ccccc12	NS1 inh 11µM | NS1 inh valid inactive
CC1=C(C(=O)OCc2ccccc2)C(C2CCCCC2)NC(=O)N1CCCCCC(=O)O (stereo unspecified)	none (no result: AMA1 RON2 block, TbPYK inhibitor, LmPK inh, NS1 inh)
CCC(C)C(NC(=O)OC(C)(C)C)C(=O)NC1COC2CC(n3cc(F)c(=O)[nH]c3=O)OC12 (stereo unspecified)	none (no result: AMA1 RON2 block, TbPYK inhibitor, LmPK inh, NS1 inh)
Cc1cc2cc(CNS(=O)(=O)c3ccc4ccccc4c3)ccc2n1C	NS1 inh 10µM | NS1 inh valid inactive
COC(=O)C(NC(C)=O)(Nc1nc2ccc(C)cc2s1)C(F)(F)F (stereo unspecified)	NS1 inh 8.9µM | NS1 inh valid inactive
CC(=O)Nc1ccc(S(=O)(=O)NCc2ccc3c(c2)cc(C)n3C)cc1	none
Oc1cccc(-c2c3nc(c(-c4cccc(O)c4)c4ccc([nH]4)c(-c4cccc(O)c4)c4nc(c(-c5cccc(O)c5)c5ccc2[nH]5)CC4)C=C3)c1	none (no result: AMA1 RON2 block, Giardia FBPA inh, LmPK inh, NS1 inh)
COC(=O)c1ccc(N2NC(=O)/C(=C/c3cc(OC)c(OC)c(OC)c3)C2=O)cc1	TbPYK inhibitor inconclusive
COc1ccc(NC(=O)CSc2nc3nc(C)c(Cc4ccccc4)c(C)n3n2)cc1OC	none (no result: AMA1 RON2 block, Giardia FBPA inh, LmPK inh, NS1 inh)
COC(=O)C(NC(C)=O)(Nc1nc2ccc(S(C)(=O)=O)cc2s1)C(F)(F)F (stereo unspecified)	none
CN(CC(=O)Nc1ccc(Cl)cc1)C(=O)c1cc(-c2cccs2)nn1-c1ccccc1	none (no result: Giardia FBPA inh, LmPK inh, NS1 inh)
CN(Cc1ccco1)c1ncncc1-c1ccccc1C(F)(F)F	none (no result: AMA1 RON2 block, TbPYK inhibitor, LmPK inh, NS1 inh)
Cc1cc2cc(CNC(=O)c3ccc(S(=O)(=O)N(C)C)cc3)ccc2n1C	NS1 inh 11µM | NS1 inh valid inactive
Cc1ccccc1Nc1nnc(C)c(=O)n1N	NS1 inh 1.8µM | NS1 inh valid inactive
CN(c1ccccc1)S(=O)(=O)c1ccc2[nH]c(=O)oc2c1	NS1 inh inconclusive | NS1 inh valid inactive
O=C(O)C1Cc2c([nH]c3ccccc23)C(c2coc3ccccc3c2=O)N1 (stereo unspecified)	none (no result: AMA1 RON2 block, TbPYK inhibitor, LmPK inh, NS1 inh)
CN(C)c1ccc(C(CNC(=O)c2ccccc2)c2c[nH]c3ccccc23)cc1 (stereo unspecified)	AMA1 RON2 block inconclusive, NS1 inh 13µM | NS1 inh valid inconclusive
Cc1c(OC(C)C(=O)N[C@H](C(=O)O)c2ccccc2)ccc2c3c(c(=O)oc12)CCCC3 (stereo partly specified)	NS1 inh 10µM | NS1 inh valid inactive
COc1cc(C2C3C(=O)N(Cc4ccccc4)C(=O)C3ON2c2ccccc2)cc(OC)c1OC (stereo unspecified)	NS1 inh 11µM | NS1 inh valid inconclusive

Source: PubChem BioAssay
